NS1 function inh: inhibitors of influenza NS1 protein function; Potency, µM (titrated, usually from 46.1 µM), for inactives: top-dose activity, positive = more growth; actives 0.4% (n = 270,000); AID 2326; also: potency is read from the fitted curve at half-maximal effect; actives are rising curves; nearly all actives have a fitted effect of over 50% in size
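Growth recovery, yeast-based: influenza A NS1 expressed in S. cerevisiae causes slow growth, and suppressors are detected by OD600. The parent strain without NS1 is used as positive control.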
LmPK inhibitor: blocks Leishmania mexicana pyruvate kinase activity; Q27686; purified LmPK, Kinase-Glo ATP luminescence, 1 h; Potency, µM (doses to about 57.5 µM), inactives show at the highest dose activity change, negative = inhibition, usual class: inhibitors; actives 0.37% (n = 290,000); AID 1721; active = well fitted curve in the direction sought with a large enough effect; inconclusive = small, poorly fitted or top-dose-only effect, or another doubt; inactive = no such curve, though single readings can be large; an effect the other way counts as inactive or inconclusive; also: potency is read from the fitted curve at half-maximal effect; % is scaled to controls: 0 for no effect and ±100 for the full control effect
Target sequence (Q27686 whole entry, looked up): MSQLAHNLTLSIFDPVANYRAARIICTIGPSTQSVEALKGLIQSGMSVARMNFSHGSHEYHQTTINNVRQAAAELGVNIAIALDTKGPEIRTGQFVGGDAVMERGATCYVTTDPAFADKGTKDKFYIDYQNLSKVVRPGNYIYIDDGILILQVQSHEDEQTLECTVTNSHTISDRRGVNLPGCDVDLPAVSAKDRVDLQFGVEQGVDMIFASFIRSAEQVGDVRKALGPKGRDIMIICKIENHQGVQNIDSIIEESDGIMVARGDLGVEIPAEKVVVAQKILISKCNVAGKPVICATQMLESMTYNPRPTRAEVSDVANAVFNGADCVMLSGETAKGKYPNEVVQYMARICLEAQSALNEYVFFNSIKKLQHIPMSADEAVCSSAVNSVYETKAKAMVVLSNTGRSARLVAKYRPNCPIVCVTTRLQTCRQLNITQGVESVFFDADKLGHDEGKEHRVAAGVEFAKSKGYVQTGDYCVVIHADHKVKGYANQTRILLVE
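Purified LmPK (0.1 nM) converted ADP (0.1 mM) to ATP with PEP (0.5 mM) in imidazole buffer pH 7.2 with KCl and MgCl2, 1 h at room temperature. ATP was read by Kinase-Glo luminescence; data normalized to uninhibited and no-enzyme controls.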
SARS PLpro yeast: inhibitors of SARS-CoV papain-like protease in yeast; S. cerevisiae expressing SARS-CoV PLpro, growth rescue; Potency, µM (doses to about 32.9 µM), for the others: at the highest dose activity, positive = growth rescue, actives largely listed as activators; actives 0.19% (n = 330,000); AID 485353; also: potency is read from the fitted curve at half-maximal effect; 0% is about no effect; nearly all actives have a fitted effect of over 55% in size
Cycloheximide cs: counter-screen hit for Shiga toxin inhibitors, cycloheximide. cell reporter, cycloheximide protein synthesis inhibition counterscreen. max response, %. actives 12% (n = 300,000). AID 2314; in the data active = max response mostly above about 13%, no sharp cut-off; inactive = mostly below about 14%; also: read at 38.3 µM for the half of the compounds with a filed dose; 0% is about no effect
Shiga inhibitor: Shiga toxin inhibition. Vero cells, Shiga toxin protein synthesis inhibition reporter. inhibition, % at 38.7 µM. actives 9.2% (n = 290,000); in the data active = inhibition mostly above about 28%, no sharp cut-off; inactive = mostly below about 43%; also: 0% is about no effect
Tb PYK inh: blocks Trypanosoma brucei pyruvate kinase; Q57TT1; TbPYK enzyme, Kinase-Glo Plus ATP luminescence, 45 min; Potency, µM (highest dose often 76.8 µM), without a hit: top-dose activity, negative = inhibition, actives largely listed as inhibitors; actives 0.12% (n = 410,000); AID 624173; active = well fitted curve in the direction sought with a large enough effect; inconclusive = small, poorly fitted or top-dose-only effect, or another doubt; inactive = no such curve, though single readings can be large; an effect the other way counts as inactive or inconclusive; also: potency is read from the fitted curve at half-maximal effect; % is scaled to controls: 0 for no effect and ±100 for the full control effect; nearly all actives have a fitted effect of over 50% in size
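Luminescent Kinase-Glo Plus end-point after 45 min room-temperature reaction of T. brucei pyruvate kinase started with 130 uM ADP (final). Buffer TEA 50 mM pH 7.2 with KCl, MgCl2, BSA, Tween-20; titration-based qHTS with fitted concentration-effect curves.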
Numbers without * were called inactive; ? = inconclusive; · = not tested or not shown; + = active, no number. Shown is part of a subset that was picked to be rich in hits. Unless noted, calls follow the shape of the full dose curve.

SMILES | NS1 function inh | LmPK inhibitor | SARS PLpro yeast | Cycloheximide cs | Shiga inhibitor | Tb PYK inh
O=C(Nc1ccc(F)cc1)Nc1ccc2c(c1)OCO2 | 3.4% | -7.2% | -2.2% | -2.3 | 11.7 | 1.6%
Clc1ccccc1/C=N/N1CCN(Cc2ccccc2)CC1 | 11.3% | 5.2% | 4.4% | 4.4 | · | 5.3%
O=[N+]([O-])c1cccc(C=NNc2ccc3ccccc3n2)c1O | · | · | · | · | · | -8.1%
CC(C)OC(=O)/C(=C/c1ccc2c(c1)c1ccccc1n2C)NC(=O)c1ccccc1 | 21.2% | -1.4% | 5.8% | 20.2* | 53.0* | 2.1%
COc1cccc(/C=N/Nc2ccnc(=O)[nH]2)c1O | 2.6% | -9.9% | 4.4% | 25.5* | 56.3* | -12.1%
O=C(c1ccccc1)c1ccc(OC(=O)N2CCOCC2)cc1 | -20.4% | 2.1% | 0.9% | 36.4* | 42.8 | -2.2%
COc1ccc(C(=O)/C=C/c2cn(CN3CCN(C)CC3)c3ccccc23)cc1 | -109.5% | 4.6% | -14.9% | 43.3* | 49.3* | -1.4%
CCOc1ccccc1-c1nc(-c2cc3ccc(C)cc3[nH]c2=O)no1 | -20.5% | -0.3% | 7.3% | -1.7 | 13.6 | 5.0%
COc1ccc(/C=C/C(=O)Nc2ccccc2C(F)(F)F)cc1 | -1.8% | 0.2% | -4.7% | 24.4* | 58.9* | 8.8%
CC(C)(C)C(=O)/C=C/c1ccc(Oc2ccccc2)cc1 | -33.9% | -4.5% | -3.1% | 49.5* | 120.0* | -2.6%
CCCC(=O)NCc1ccc2c(c1)cc(C)n2C | ? | -4.5% | -12.2% | -6.2 | -15.3 | -2.6%
O=S(=O)(Nc1nccs1)c1ccc([As](=O)(O)O)cc1 | 0.0% | · | · | · | · | ·
O=C(OCc1ccc([N+](=O)[O-])cc1)c1cc2ccccc2oc1=O | · | · | · | · | · | 1.0%
CCN(C(=O)c1nn(-c2ccc(C)cc2)c(=O)c2c1c1ccccc1n2C)c1ccc(F)cc1 | · | · | · | · | · | -0.9%
CCc1cc(C(=O)O)c(NC(=O)/C=C/c2ccc(OC)cc2)s1 | -38.3% | -2.9% | 0.0% | 31.6* | 36.9 | -16.6%
O=C(/C=C/Nc1ccc(F)cc1)c1ccco1 | -5.5% | 12.6µM* | -8.0% | 34.8* | 67.0* | -16.9%
c1cncc(Nc2nc(-c3cccs3)cs2)c1 | -77.0% | -5.0% | -18.4% | 63.1* | 102.9* | ?
COc1ccccc1-n1cc(C(=O)NCC(=O)N2CCN(c3ccccn3)CC2)c2ccccc2c1=O | -15.4% | -3.6% | 0.1% | 16.0* | 13.7 | 1.9%
COc1ccc(N2CCN(c3cnc4ccccc4n3)CC2)cc1 | -7.8% | -0.6% | -0.3% | 36.8* | 70.2* | -9.3%
Cc1ccc(-c2nsc3c(N4CCN(C(=O)c5ccco5)CC4)ncnc23)cc1 | 3.55µM* | -3.5% | ? | 29.6* | 71.2* | ·
CCN(CC)C(=O)[C@H]1C[C@H](CC(=O)NCCC2=CCCCC2)C(=O)N2CCc3c([nH]c4cc(CCC(=O)N(C)C)ccc34)[C@]12C | · | · | -14.7% | · | · | -0.2%
O=C(NCc1ccc2c(c1)OCO2)c1ccc(NC(=O)C2CCCO2)cc1 (centres undefined) | -5.0% | 0.6% | 5.3% | 10.9 | -12.5 | 6.5%
Cc1ccc(S(=O)(=O)CCOC(=O)CNC(=O)OCc2ccccc2)cc1 | · | · | · | · | · | 0.6%
CC(=O)Nc1ccc(S(=O)(=O)Nc2nc3ccccc3nc2Sc2nncn2C)cc1 | ? | -0.1% | 4.6% | 25.7* | 116.5* | -1.2%
Cc1ccc(NC(=O)c2sccc2C)cc1S(=O)(=O)N(C)C | -11.5% | 0.8% | -17.2% | 28.2* | 45.6 | -13.5%
SMILES | NS1 function inh | LmPK inhibitor | SARS PLpro yeast | Cycloheximide cs | Shiga inhibitor | Tb PYK inh
CC(C)[Si]1(C(C)C)OCC2OC(n3cnc4c(N)ncnc43)C(N)C2O[Si](C(C)C)(C(C)C)O1 (centres undefined) | · | · | · | · | · | -1.1%
CCCOc1ccc(-c2csc(N)n2)cc1[N+](=O)[O-] | -25.3% | -0.1% | -98.3% | 45.0* | + | -8.8%
O=C(NNC(=O)c1ccc(NC(=O)c2ccccc2)cc1)c1ccccc1 | · | 6.1% | -1.3% | -1.1 | -10.6 | 6.4%
N/C(=N\OC(=O)c1ccc2ccccc2c1)c1ccccn1 | · | 14.1µM* | ? | -1.2 | 6.3 | ?
C=CCn1c(O)c(C(C)=Nc2cccc(C(F)(F)F)c2)c(=O)[nH]c1=O | -0.3% | 13.3% | 0.5% | -2.8 | -14.4 | 3.1%
CC(CNC(=O)COc1ccccc1)OC(=O)Nc1cccc(Cl)c1 (centres undefined) | -17.3% | -1.7% | -14.6% | 1.0 | 7.7 | -8.8%
Nc1nnc(SCc2c(F)cccc2Cl)s1 | -3.5% | 0.0% | 0.1% | 12.0 | 33.0 | -1.3%
COc1ccc(OCc2cccc(C(=O)NN)c2)cc1 | 10.8% | -5.8% | -5.7% | 124.2* | 139.9* | -9.2%
